Data as given in PubChem BioAssay (NCATS).
Records with an inconclusive call do not appear. The source made the active and inactive calls. Unless noted, calls follow the shape of the dose curve; as a rule, active = well fitted curve in the direction sought with a large enough effect; inconclusive = small, poorly fitted or top-dose-only effect, or another doubt; inactive = no such curve, though single readings can be large; an effect the other way counts as inactive or inconclusive.

Tests used:
[1] = qHTS for Inhibitors of the Functional Ribonucleoprotein Complex (vRNP) of Lassa (LASV) Arenavirus: LASV Primary Screen - GLuc reporter signal (AID 1347082; calls by dose curve; tested in HEK293 reporter line; also: nearly all actives have a fitted effect of over 60% in size; also: potency is read from the fitted curve at half-maximal effect; as to activity change, negative = inhibition: % is scaled to controls: 0 for no effect and ±100 for the full control effect)
[2] = qHTS for Inhibitors of the Functional Ribonucleoprotein Complex (vRNP) of Lassa (LASV) Arenavirus: Viability assay - alamar blue signal for LASV Primary Screen (AID 1347083; calls by dose curve; tested in HEK293 reporter line; also: nearly all actives have a fitted effect of over 80% in size; also: potency is read from the fitted curve at half-maximal effect)
[3] = qHTS for Inhibitors of the Functional Ribonucleoprotein Complex (vRNP) of Lymphocytic Choriomeningitis Arenaviruses (LCMV): Viability assay - alamar blue signal for LCMV Primary Screen (AID 1347085; calls by dose curve; tested in HEK293 reporter line; also: nearly all actives have a fitted effect of over 80% in size)
[4] = target: Nucleoprotein (Lymphocytic choriomeningitis virus (strain Armstrong)) (UniProt P09992); assay: qHTS for Inhibitors of the Functional Ribonucleoprotein Complex (vRNP) of Lymphocytic Choriomeningitis Arenaviruses (LCMV): LCMV Primary Screen - GLuc reporter signal (AID 1347086; calls by dose curve; also: nearly all actives have a fitted effect of over 70% in size; as to activity change, negative = inhibition: % is scaled to controls: 0 for no effect and ±100 for the full control effect)
[5] = Cytotoxicity counterscreen for inhibitors of SARS-CoV-2 cell entry (AID 1645845; calls by dose curve; also: nearly all actives have a fitted effect of over 50% in size)
How it was run: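 Counterscreen run in the same HEK293-ACE2 line as the pseudotyped-particle entry assay, without particles. Viability after 48 h at 37 C was read as ATP luminescence, scaled between cell-containing and cell-free wells.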

[6] = Confirmatory qHTS to identify inhibitors of SARS-CoV-2 cell entry (AID 1645844; calls by dose curve; also: nearly all actives have a fitted effect of over 45% in size)
How it was run: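 HEK293-ACE2, overnight seeding; cpd 1 h, 37C/5% CO2; + SARS-CoV-2-S MLV PP (Wuhan-Hu-1, ΔC19); 48 h; Bright-Glo luminescence. Data normalised to S PP and bald PP wells.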

[7] = Primary qHTS to identify inhibitors of SARS-CoV-2 cell entry (AID 1645846; calls by dose curve; also: nearly all actives have a fitted effect of over 45% in size); settings: activity change, negative = inhibition: at 57.1 µM (top of the series) unless noted
How it was run: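 HEK293 cells stably expressing human ACE2, pre-treated 1 h with compound, then infected with MLV particles pseudotyped with Wuhan-Hu-1 spike (C-terminal 19-aa truncation). Luciferase luminescence after 48 h at 37 °C, normalised to spike PP and bald PP.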

[8] = VSVG counterscreen qHTS to identify inhibitors of SARS-CoV-2 cell entry (AID 1645847; calls by dose curve; also: nearly all actives have a fitted effect of over 65% in size)
How it was run: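 HEK293-ACE2 cells (Expi293F, human ACE2) pretreated 1 h with compound, then infected with MLV-based VSV-G pseudotyped particles for 48 h at 37 C; luciferase luminescence normalized to VSV-G PP and bald PP wells.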

[9] = Primary qHTS for small molecule stabilizers of the endoplasmic reticulum resident proteome: Secreted ER Calcium Modulated Protein (SERCaMP) assay (AID 1508630); also: % is scaled to controls: 0 for no effect and ±100 for the full control effect
How it was run: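 The SH-SY5Y reporter protocol was run at 3 concentrations up to 38.3 uM (primary) or 11 concentrations (follow-up): 16 h compound, 100 nM thapsigargin for 4 h, then extracellular luciferase luminescence.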

[10] = NCATS anti-infectives library activity on HEK293 viability as a counter-qHTS vs the C. elegans viability qHTS (AID 1745854);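 also: HEK293 cells exposed to compounds for 24 hr before the viability read; % is scaled to controls: 0 for no effect and ±100 for the full control effect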
How it was run: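 Compound titrations (final up to 41.7 uM) were incubated with HEK293 cells for 24 hr at 37C under 5% CO2. Viable cells were quantified with CellTiter-Glo after 10 min at ambient temperature.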

[11] = target: Cytochrome P450 3A4 (Homo sapiens) (UniProt P08684); assay: qHTS Assay for Activators of Cytochrome P450 3A4 (AID 885); also: nearly all actives have a fitted effect of over 65% in size
How it was run: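 Using 20nM recombinant human CYP3A4 in potassium phosphate (200mM), substrate Luciferin-PPXE at 25uM, luminescent luciferin detection followed a 60-min RT NADPH reaction; data scaled to 57 uM ketoconazole.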

[12] = Confirmation and Secondary Assay for Modulators of Hemoglobin Beta Chain Splicing at IVS2 654 locus (AID 910);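 also: HeLa cells stably carrying EGFP split by mutant beta-globin IVS2-654 intron; % of control where 0% means no effect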
How it was run: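 HeLa cells stably expressing EGFP interrupted by β-globin IVS2-654 intron, seeded overnight in Opti-MEM/2% FCS, then treated 2 days at 37 °C. Restored splicing read as total peak GFP intensity per well by laser scanning cytometry (488 nm excitation, 500–520 nm emission); 500 nM antisense PNA as control.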

[13] = Confirmation and Secondary Assay for Modulators of Hemoglobin Beta Chain Splicing at IVS2 705 locus (AID 930);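 also: HeLa cells stably expressing the EGFP-705 splicing reporter; GFP fluorescence per well restored by corrected splicing of the IVS2-705 intron in EGFP; % of control where 0% means no effect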
How it was run: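 Stable HeLa line with EGFP disrupted by mutant beta-globin intron 2 (705). Overnight attachment, then 2 days of compound at 37C, 5% CO2. Signal: peak GFP intensity summed over objects 5-250 µm.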

[14] = qHTS Assay for Lipid Storage Modulators (AID 1519; calls by dose curve); settings: Drosophila S3 cells, BODIPY lipid droplet/cell ratio, laser cytometry, cells loaded with oleic acid; for activity change, negative = inhibition: at 57.5 µM (top of the series)
How it was run: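 Cells seeded at 5,000 per well were treated with compounds over a concentration series and loaded with oleic acid (400 uM, as added). Lipid droplet fluorescence (488 nm excitation, 500-530 nm channel) was read by laser-scanning cytometry and normalized to 20 uM Triacsin C.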

[15] = target: Ubiquitin carboxyl-terminal hydrolase 1 (Homo sapiens) (UniProt O94782); assay: Inhibitors of USP1/UAF1: Pilot qHTS (AID 504865);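 also: rhodamine fluorescence freed from ubiquitin-rhodamine substrate followed over time; top concentration of the series differs between compounds; % is scaled to controls: 0 for no effect and ±100 for the full control effect; nearly all actives have a fitted effect of over 35% in size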
How it was run: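 USP1/UAF1 complex at 1 nM preincubated 15 min at room temperature with compound, then Ub-Rho substrate added at 150 nM final. Fluorescence (480/540 nm) read kinetically in 50 mM HEPES pH 7.8, 0.5 mM EDTA, 1 mM TCEP, 0.1 mg/ml BSA, 0.01% Tween-20.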

[16] = target: Cytochrome P450 3A4 (Homo sapiens) (UniProt P08684); assay: qHTS Assay for Inhibitors and Substrates of Cytochrome P450 3A4 (AID 884); also: % is scaled to controls: 0 for no effect and ±100 for the full control effect; nearly all actives have a fitted effect of over 50% in size
How it was run: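 Luminescent readout of luciferin produced by CYP3A4 (20 nM) dealkylation of Luciferin-PPXE, 25 uM (its KM). NADPH-driven reaction ran 60 min at RT after 10 min compound preincubation; data scaled to 57 uM ketoconazole as 100% inhibition.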

[17] = target: Cytochrome P450 2C9 (Homo sapiens) (UniProt P11712); assay: qHTS Assay for Inhibitors and Substrates of Cytochrome P450 2C9 (AID 883); also: % is scaled to controls: 0 for no effect and ±100 for the full control effect; nearly all actives have a fitted effect of over 60% in size
How it was run: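 Human CYP2C9 (10nM) with Luciferin-H at 100uM (its KM) in 25mM KPO4; compound preincubated 10 min at 37C, then NADPH regeneration for 60 min at 37C. Luciferin read by luminescence after detection reagent; normalized to 57uM sulphaphenazole as full inhibition.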

[18] = target: Cytochrome P450 2D6 (Homo sapiens) (UniProt P10635); assay: qHTS Assay for Inhibitors and Substrates of Cytochrome P450 2D6 (AID 891); also: potency is read from the fitted curve at half-maximal effect; nearly all actives have a fitted effect of over 60% in size
How it was run: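 Luminescent read-out of luciferin formed by 5 nM human CYP2D6 demethylating 30 uM Luciferin-ME EGE (Km level) over 60 min at room temperature after NADPH regeneration addition. Data normalized to full inhibition by 1.43 uM quinidine.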

[19] = qHTS Assay for Identification of Small Molecule Antagonists for Thrombopoietin (TPO) Signaling Pathway (AID 918); settings: TPO-dependent cell signaling reporter, antagonist mode; also: potency is read from the fitted curve at half-maximal effect; nearly all actives have a fitted effect of over 60% in size
How it was run: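 Antagonist mode at EC50 TPO (26 pM) in IL-3-free medium; murine Ba/F3 cells with human TPO receptor and GPIIb-promoter luciferase, 24 hrs at 37 C before luminescent detection.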

[20] = target: Muscarinic acetylcholine receptor M1 (Rattus norvegicus) (UniProt P08482); assay: qHTS Assay for Antagonists of Acetylcholine Muscarinic M1 Receptor: Kinetic Measurement of Intracellular Calcium Response (AID 943); also: potency is read from the fitted curve at half-maximal effect; nearly all actives have a fitted effect of over 75% in size
How it was run: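 Quantitative HTS in CHO-M1 (rat receptor) cells: 10 min compound exposure ahead of 100 nM carbachol, Fluo-4 fluorescence followed 4 min, value expressed as peak-to-basal ratio.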

[21] = target: Alpha-galactosidase (Coffea arabica) (UniProt Q42656); assay: Counterscreen for Glucocerebrosidase Inhibitors: qHTS Assay for Coffee Bean alpha-Galactosidase at pH 4.5 (AID 957);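 also: plate controls were enzyme alone for no effect and no enzyme for full effect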
How it was run: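 Quantitative HTS of compounds (0.7 nM to 77 uM) against coffee bean alpha-galactosidase at pH 4.5, measuring 4-methylumbelliferone fluorescence released from 80 uM substrate.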

[22] = target: Alpha-galactosidase (Coffea arabica) (UniProt Q42656); assay: Counterscreen for Glucocerebrosidase Inhibitors: qHTS Assay for Coffee Bean alpha-Galactosidase at pH 5.9 (AID 998);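 also: plate controls were uninhibited enzyme for no effect and no-enzyme basal signal for full effect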
How it was run: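 Enzyme 2 nM + cpd (0.7 nM–77 uM titration) + 4-MU-alpha-Gal 80 uM, pH 5.9 citrate/Tween-20, RT 20 min, NaOH/glycine stop pH 10, fluor 365/440. Normalized to no-enzyme and full-activity controls; Hill-fit AC50.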

[23] = qHTS for differential inhibitors of proliferation of Plasmodium falciparum line 7G8 (AID 1815);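 also: potency is read from the fitted curve at half-maximal effect; parasite growth measured after three days of incubation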
[24] = qHTS for differential inhibitors of proliferation of Plasmodium falciparum line GB4 (AID 1816); settings: Potency: Plasmodium falciparum GB4 proliferation inhibition;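 also: potency is read from the fitted curve at half-maximal effect; parasite growth measured after 72 h incubation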
[25] = qHTS for differential inhibitors of proliferation of Plasmodium falciparum line 3D7 (AID 1876); also: potency is read from the fitted curve at half-maximal effect
[26] = qHTS for differential inhibitors of proliferation of Plasmodium falciparum line D10 (AID 1877);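 also: potency is read from the fitted curve at half-maximal effect; parasites grown with compound for 72 h before DNA staining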
[27] = qHTS for differential inhibitors of proliferation of Plasmodium falciparum line Dd2 (AID 1882); settings: Potency: Plasmodium falciparum Dd2 proliferation inhibition; also: potency is read from the fitted curve at half-maximal effect; nearly all actives have a fitted effect of over 65% in size
How it was run: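 RBC culture, 0.3% parasitemia / 2.5% Hct final; cpd added by pin tool in DMSO; 72 h, 37 C, 5% CO2; lysis buffer + SYBR Green I, o/n RT dark; FI 485/535; norm. to artemisinin 0.29 uM and DMSO.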

[28] = qHTS for differential inhibitors of proliferation of Plasmodium falciparum line W2 (AID 1883); settings: Potency: Plasmodium falciparum W2 proliferation inhibition;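 also: potency is read from the fitted curve at half-maximal effect; parasites grown with compound for 72 h before lysis and staining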
[29] = qHTS for differential inhibitors of proliferation of Plasmodium falciparum line HB3 (AID 1886); settings: Potency: Plasmodium falciparum HB3 proliferation inhibition;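 also: potency is read from the fitted curve at half-maximal effect; parasites grown with compound for 72 h before SYBR Green readout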
[30] = High Content Imaging Cell-Based qHTS for Inhibitors of the mTORC1 Signaling Pathway in MEF Cells (AID 2667); also: potency is read from the fitted curve at half-maximal effect
How it was run: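 Read-out is the share of phospho-rpS6-positive cells per well, from Hoechst-normalized Alexa-488 Ser235/236 staining imaged on IN Cell. Cells: WT Tsc2-expressing Tsc2-/-, p53-/- MEFs exposed to compound for 24 hrs.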

[31] = target: M-phase phosphoprotein 8 (Homo sapiens) (UniProt Q99549); assay: qHTS Validation Assay for Inhibitors for MPP8 Chromodomain Interactions with Methylated Histone Tails (AID 488949); also: top concentration of the series differs between compounds; % is scaled to controls: 0 for no effect and ±100 for the full control effect; nearly all actives have a fitted effect of over 55% in size
How it was run: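 MPP8 (50 nM) was pre-bound to 50 nM biotinylated H3(1-18)K9me3 peptide in PBS pH 7.4 with 0.01% Tween-20. Compounds were then added for 30 min at room temperature, and complex disruption was read by AlphaScreen with streptavidin donor and nickel-chelate acceptor beads.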

[32] = target: D(1A) dopamine receptor (Homo sapiens) (UniProt P21728); assay: HTS Assay for Allosteric Agonists of the Human D1 Dopamine Receptor: Primary Screen for Potentiators (AID 488982); also: 0% is about no effect
How it was run: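 Tetracycline-induced HEK293 Trex D1 cells with forced coupling to calcium, loaded with no-wash calcium dye; kinetic fluorescence read 180 s after compound addition for agonism, then a further 180 s after an EC20 dopamine challenge for potentiation.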

[33] = Inducers of the Endoplasmic Reticulum Stress Response (ERSR) in human glioma: Validation (AID 504836); also: 0% is about no effect
How it was run: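 Stably transfected U87-MG glioma cells carrying a GRP78-based luciferase sensor; 16 h compound incubation. Luminescence end-point read 10 min after Bright-Glo addition at room temperature.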

[34] = target: Voltage-gated inwardly rectifying potassium channel KCNH2 (Homo sapiens) (UniProt Q12809); assay: qHTS Assay for Small Molecule Inhibitors of the Human hERG Channel Activity (AID 588834);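 also: potency is read from the fitted curve at half-maximal effect; lower thallium flux fluorescence means stronger hERG block; nearly all actives have a fitted effect of over 50% in size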
How it was run: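 Thallium serves as surrogate for K+ influx through BacMam-delivered hERG in U2OS cells. Compounds are added for about 10 minutes after dye loading; stimulation buffer then starts flux, monitored kinetically on FDSS.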

[35] = measured here: cell count channel max response
[36] = measured here: lipid channel max response

Nucleoprotein (Lymphocytic choriomeningitis virus (strain Armstrong)), sequence (P09992 whole entry, looked up): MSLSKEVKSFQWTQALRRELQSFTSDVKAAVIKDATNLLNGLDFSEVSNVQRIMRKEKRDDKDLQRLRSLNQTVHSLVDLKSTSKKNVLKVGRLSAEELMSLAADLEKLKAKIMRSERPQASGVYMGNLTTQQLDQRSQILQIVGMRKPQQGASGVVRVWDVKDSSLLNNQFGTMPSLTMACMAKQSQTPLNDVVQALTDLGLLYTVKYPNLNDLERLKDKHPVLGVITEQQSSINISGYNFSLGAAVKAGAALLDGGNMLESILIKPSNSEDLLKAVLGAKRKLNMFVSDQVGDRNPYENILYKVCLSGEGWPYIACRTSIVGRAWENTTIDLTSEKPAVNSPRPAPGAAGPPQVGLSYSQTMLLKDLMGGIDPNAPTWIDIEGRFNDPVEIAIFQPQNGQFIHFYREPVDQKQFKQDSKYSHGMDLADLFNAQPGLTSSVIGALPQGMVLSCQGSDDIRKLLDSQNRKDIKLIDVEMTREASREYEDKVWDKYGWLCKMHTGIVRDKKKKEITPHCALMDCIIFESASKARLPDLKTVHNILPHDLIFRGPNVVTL
Cytochrome P450 3A4 (Homo sapiens), sequence (P08684 whole entry, looked up): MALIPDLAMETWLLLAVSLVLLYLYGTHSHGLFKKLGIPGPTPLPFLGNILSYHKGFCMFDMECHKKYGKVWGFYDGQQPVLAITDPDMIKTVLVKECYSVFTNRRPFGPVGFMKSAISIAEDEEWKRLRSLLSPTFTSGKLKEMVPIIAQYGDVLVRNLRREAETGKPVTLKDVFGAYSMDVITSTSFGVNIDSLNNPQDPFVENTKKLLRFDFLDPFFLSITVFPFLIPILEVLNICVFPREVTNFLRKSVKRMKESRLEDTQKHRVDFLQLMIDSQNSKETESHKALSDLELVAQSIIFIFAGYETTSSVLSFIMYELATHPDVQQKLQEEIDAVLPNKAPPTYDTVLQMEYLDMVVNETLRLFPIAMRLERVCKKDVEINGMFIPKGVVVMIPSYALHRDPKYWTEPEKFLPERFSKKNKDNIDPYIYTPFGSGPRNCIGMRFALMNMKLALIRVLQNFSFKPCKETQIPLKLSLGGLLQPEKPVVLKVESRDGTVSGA
Ubiquitin carboxyl-terminal hydrolase 1 (Homo sapiens), sequence (O94782 whole entry, looked up): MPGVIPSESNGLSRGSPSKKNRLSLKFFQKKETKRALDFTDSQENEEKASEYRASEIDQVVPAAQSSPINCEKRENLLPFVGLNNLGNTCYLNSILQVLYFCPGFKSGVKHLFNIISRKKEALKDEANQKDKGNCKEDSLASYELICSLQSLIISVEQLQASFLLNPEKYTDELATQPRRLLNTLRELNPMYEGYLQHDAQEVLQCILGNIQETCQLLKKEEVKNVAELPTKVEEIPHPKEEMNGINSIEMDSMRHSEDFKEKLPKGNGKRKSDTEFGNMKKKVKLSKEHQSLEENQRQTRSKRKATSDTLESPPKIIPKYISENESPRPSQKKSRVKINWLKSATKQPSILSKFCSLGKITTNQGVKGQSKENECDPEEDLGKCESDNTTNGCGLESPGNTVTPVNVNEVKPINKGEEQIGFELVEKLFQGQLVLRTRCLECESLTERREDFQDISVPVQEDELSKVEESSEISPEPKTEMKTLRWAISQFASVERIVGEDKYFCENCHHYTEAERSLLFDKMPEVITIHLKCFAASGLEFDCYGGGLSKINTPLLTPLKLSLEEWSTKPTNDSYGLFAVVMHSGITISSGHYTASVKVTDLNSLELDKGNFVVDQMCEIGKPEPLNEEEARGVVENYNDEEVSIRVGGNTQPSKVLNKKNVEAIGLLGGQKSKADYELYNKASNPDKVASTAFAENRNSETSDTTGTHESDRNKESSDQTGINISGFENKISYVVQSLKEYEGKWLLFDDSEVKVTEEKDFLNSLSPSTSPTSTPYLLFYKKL
Alpha-galactosidase (Coffea arabica), sequence (Q42656 whole entry, looked up): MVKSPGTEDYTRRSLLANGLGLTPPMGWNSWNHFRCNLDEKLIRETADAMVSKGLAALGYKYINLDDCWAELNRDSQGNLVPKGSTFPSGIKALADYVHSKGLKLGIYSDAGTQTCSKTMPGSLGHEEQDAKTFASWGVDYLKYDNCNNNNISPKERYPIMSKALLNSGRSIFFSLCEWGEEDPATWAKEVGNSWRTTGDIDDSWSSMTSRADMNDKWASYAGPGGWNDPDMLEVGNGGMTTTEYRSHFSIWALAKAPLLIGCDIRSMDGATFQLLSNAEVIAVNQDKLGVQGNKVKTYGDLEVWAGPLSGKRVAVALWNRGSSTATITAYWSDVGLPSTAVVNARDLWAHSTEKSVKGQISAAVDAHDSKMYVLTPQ
Voltage-gated inwardly rectifying potassium channel KCNH2 (Homo sapiens), sequence (Q12809 whole entry, looked up): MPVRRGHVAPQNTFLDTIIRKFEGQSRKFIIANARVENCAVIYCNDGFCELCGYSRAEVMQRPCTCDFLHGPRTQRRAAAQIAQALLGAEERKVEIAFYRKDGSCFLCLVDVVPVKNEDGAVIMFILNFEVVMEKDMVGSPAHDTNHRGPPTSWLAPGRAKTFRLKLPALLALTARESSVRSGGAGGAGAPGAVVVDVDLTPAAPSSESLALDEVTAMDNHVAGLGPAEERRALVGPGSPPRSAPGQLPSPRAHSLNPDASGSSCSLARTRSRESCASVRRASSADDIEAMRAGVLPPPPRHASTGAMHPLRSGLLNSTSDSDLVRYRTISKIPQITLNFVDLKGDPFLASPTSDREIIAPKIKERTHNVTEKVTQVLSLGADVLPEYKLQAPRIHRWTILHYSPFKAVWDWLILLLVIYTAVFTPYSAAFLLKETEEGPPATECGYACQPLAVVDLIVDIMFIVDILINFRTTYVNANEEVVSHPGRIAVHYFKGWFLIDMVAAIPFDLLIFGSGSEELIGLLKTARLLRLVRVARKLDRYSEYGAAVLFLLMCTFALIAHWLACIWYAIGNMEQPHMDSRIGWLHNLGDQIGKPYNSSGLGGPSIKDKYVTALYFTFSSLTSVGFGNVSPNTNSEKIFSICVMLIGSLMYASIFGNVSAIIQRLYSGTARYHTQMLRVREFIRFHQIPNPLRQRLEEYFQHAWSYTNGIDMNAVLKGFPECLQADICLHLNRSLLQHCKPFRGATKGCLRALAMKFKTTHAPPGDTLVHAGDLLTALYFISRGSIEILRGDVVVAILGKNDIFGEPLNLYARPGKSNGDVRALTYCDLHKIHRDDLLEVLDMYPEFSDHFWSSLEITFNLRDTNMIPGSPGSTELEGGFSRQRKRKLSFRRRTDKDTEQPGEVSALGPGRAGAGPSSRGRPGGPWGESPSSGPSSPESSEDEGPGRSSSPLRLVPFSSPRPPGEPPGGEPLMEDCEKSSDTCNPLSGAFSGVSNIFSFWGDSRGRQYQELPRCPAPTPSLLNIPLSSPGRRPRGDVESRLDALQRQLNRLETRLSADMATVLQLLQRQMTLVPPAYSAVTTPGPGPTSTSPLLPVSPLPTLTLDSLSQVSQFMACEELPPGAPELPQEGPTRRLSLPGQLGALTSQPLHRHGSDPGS
Cytochrome P450 2C9 (Homo sapiens), sequence (P11712 whole entry, looked up): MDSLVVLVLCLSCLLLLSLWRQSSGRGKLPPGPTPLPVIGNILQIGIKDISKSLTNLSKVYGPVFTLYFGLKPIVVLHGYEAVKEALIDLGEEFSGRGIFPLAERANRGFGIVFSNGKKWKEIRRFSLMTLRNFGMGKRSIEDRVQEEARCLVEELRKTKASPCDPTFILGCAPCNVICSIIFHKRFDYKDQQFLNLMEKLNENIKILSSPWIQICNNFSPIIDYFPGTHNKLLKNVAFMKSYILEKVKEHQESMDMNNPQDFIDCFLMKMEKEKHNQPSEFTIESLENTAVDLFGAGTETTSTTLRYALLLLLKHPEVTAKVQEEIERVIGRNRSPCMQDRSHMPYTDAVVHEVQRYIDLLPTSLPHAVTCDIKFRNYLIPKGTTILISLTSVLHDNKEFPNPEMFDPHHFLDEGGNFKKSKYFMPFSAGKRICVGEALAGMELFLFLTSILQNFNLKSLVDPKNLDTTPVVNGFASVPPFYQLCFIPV
M-phase phosphoprotein 8 (Homo sapiens), sequence (Q99549 whole entry, looked up): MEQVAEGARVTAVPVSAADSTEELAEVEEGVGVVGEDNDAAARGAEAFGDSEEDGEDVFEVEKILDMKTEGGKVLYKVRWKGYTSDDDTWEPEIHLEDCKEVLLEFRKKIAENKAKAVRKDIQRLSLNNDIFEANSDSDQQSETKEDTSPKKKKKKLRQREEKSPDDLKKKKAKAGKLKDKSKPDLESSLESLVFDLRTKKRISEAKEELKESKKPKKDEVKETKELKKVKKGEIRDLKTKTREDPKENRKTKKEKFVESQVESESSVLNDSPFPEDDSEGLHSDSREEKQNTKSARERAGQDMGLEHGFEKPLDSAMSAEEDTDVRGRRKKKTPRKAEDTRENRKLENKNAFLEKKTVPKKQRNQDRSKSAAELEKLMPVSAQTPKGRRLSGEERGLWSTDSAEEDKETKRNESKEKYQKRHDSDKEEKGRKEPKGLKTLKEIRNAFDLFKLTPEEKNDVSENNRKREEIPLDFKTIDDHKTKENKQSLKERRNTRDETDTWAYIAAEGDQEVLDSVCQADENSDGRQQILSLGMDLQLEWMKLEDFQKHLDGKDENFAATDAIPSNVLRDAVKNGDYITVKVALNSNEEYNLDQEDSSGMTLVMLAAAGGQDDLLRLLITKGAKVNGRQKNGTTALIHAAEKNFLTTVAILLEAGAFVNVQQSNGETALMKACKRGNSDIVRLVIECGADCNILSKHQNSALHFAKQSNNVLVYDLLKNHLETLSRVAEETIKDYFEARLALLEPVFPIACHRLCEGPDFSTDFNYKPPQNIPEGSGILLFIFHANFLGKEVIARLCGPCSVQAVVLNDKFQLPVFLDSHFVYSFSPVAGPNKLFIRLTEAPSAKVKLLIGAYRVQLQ

CN(C)c1ccc(-c2nc3ncc(Cl)c(N4CCN(CC(=O)Nc5nccs5)CC4)c3[nH]2)cc1
inactive: Potency [1] | Potency [2] | Potency [3] | Potency [4] | Potency [5]

CC(C)c1nn(-c2c(Cl)cccc2Cl)c2nc(Cc3ccc(OCCO)cc3)[nH]c(=O)c12
-95.3%: activity change, negative = inhibition [7]
inactive: Potency [5]
active: Potency [1] 0.172 µM | Potency [2] 0.217 µM | Potency [3] 0.153 µM | Potency [4] 0.243 µM | Potency [6] 0.0341 µM | Potency [8] 0.0541 µM

O=C(NCCCCN1CCOCC1)c1cc2ccccc2o1
inactive: Potency [1] | Potency [2] | Potency [3] | Potency [4] | Potency [6] | Potency [5] | Potency [7] | Potency [8]

CO[C@@H]1C(N(C)C(=O)c2ccccc2)C[C@H]2O[C@]1(C)n1c3ccccc3c3c4c(c5c6ccccc6n2c5c31)C(=O)NC4=O (stereo partly drawn)
inactive: Potency [1] | Potency [3] | Potency [4] | Potency [5]
-47%: activity change, negative = inhibition [7]
active: Potency [2] 12.2 µM | Potency [6] 21.5 µM | Potency [8] 27.1 µM

COC1=C[C@]23CCCN2CCc2cc4c(cc2[C@@H]3[C@@H]1O)OCO4
inactive: Potency [1] | Potency [2] | Potency [3] | Potency [4] | Potency [9] | Potency [10]

C=CC1CN2CCC1CC2C(O)c1ccnc2ccccc12 (stereo not drawn)
inactive: Potency [11] | Potency [12] | outcome [13] | activity change, negative = inhibition [14] 8.66% | Potency [15] | Potency [1] | Potency [2] | Potency [3] | Potency [4]
22.1%: max response [14, 36]
10.9%: max response [14, 35]

C[C@@]12CCC(OS(=O)(=O)O)C[C@@H]1CCC1C2CC[C@]2(C)C(=O)CCC12 (stereo partly drawn)
inactive: Potency [16] | Potency [12] | outcome [13] | activity change, negative = inhibition [14] 7.66% | Potency [15] | Potency [1] | Potency [2] | Potency [3] | Potency [4]
28%: max response [14, 36]
17.5%: max response [14, 35]

OC1(c2ccc(Cl)cc2)CCN(Cc2c[nH]c3ccccc23)CC1
-25.1%: max response [14, 36]
-29.2%: max response [14, 35]
inactive: Potency [17] | outcome [21] | outcome [22] | activity change, negative = inhibition [14] 1.03% | Potency [31] | Potency [32] | outcome [33] | Potency [1] | Potency [2] | Potency [3] | Potency [4]
active: Potency [11] 2.51 µM | Potency [18] 0.316 µM | Potency [19] 10 µM | Potency [20] 11.2 µM | Potency [23] 7.08 µM | Potency [24] 8.91 µM | Potency [25] 5.01 µM | Potency [26] 10 µM | Potency [27] 11.2 µM | Potency [28] 3.98 µM | Potency [29] 10 µM | Potency [30] 2.33 µM | Potency [34] 0.794 µM
